Our source for the outcome and AC50 values is PubChem BioAssay (EPA / NIEHS).

For orientation: AC50 means the midpoint of the concentration-response curve, whichever way the signal moves.

Records with an inconclusive call do not appear. Calls of active or inactive are those of the source. How the source made its calls, unless noted: active means hit-call score of the fitted dose curve at least 0.9, where 1 is the maximum; inactive means score below 0.9.

Experiment [1] is described as follows: CCTE_Harrill_HTTr_Viability_MCF7: CCTE's 6-hour Cell Viability Assessment for the High-Throughput Transcriptomics (HTTr) Platform, in MCF-7 cells cultured in DMEM + 10% fetal bovine serum, Harrill Lab (AID 2284010). Summed up:
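PI exclusion, high-content imaging; 8-pt dilution series, 6 h exposure; bidirectional fit vs DMSO (neg. ctrl/baseline); gain of signal = loss of membrane integrity.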

A short description of experiment [2]: CCTE_Harrill_HTTr_Apoptosis_MCF7: CCTE's 6-hour Apoptosis Assessment for the High-Throughput Transcriptomics (HTTr) Platform, in MCF-7 cells cultured in DMEM + 10% fetal bovine serum, Harrill Lab (AID 2284011). Summed up:
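Apoptosis in MCF-7 cells grown in DMEM with 10% fetal bovine serum was scored after a six hour exposure by high content imaging of caspase-3/7 activation (CellEvent Caspase 3/7 Green), with DMSO serving as negative control and baseline.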

Experiment [3] can be described thus: CCTE_Harrill_HTTr_CellCount_MCF7: CCTE's Cell Proliferation Assessment for the High-Throughput Transcriptomics (HTTr) Platform, Harrill Lab (AID 2284012; active means hit-call score of the fitted dose curve at least 0.9, where 1 is the maximum;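 further: count of Hoechst-stained nuclei per well by high-content imaging in MCF-7 cells; cells exposed to compound for six hours; intended direction is loss of nuclei count meaning fewer cells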). Summed up: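 Readout: Hoechst nuclear count by high-content imaging. MCF-7, 8-point dilution series, 6 h exposure. Bidirectional fit vs DMSO baseline.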
Experiment [4] can be described thus: CCTE_Shafer_MEA_acute_burst_number: CCTE's Neural Acute Assay for Single-Electrode Bursts, Shafer Lab (AID 2284013). Summed up: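 Percent change in single-electrode burst number per well, from 40-min recordings taken before and after adding compound (0.03-40 uM) to primary rat cortical neurons on MEA plates at DIV 13 or 15, 37 C.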
A short description of experiment [5]: CCTE_Shafer_MEA_acute_burst_duration_mean: CCTE's Neural Acute Assay for Mean Burst Duration, Shafer Lab (AID 2284014).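 Further: hits are decreases in mean burst duration relative to DMSO controls.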 Summed up:
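Rat cortical cultures, DIV 13/15; 40 min baseline, then 40 min with compound (0.03-40 uM), 37 C. Spikes: 300-5000 Hz band-pass, 8x rms threshold. Read-out: % change in mean single-electrode burst duration, DMSO-referenced, loss direction.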

Experiment [6] in a line: CCTE_Shafer_MEA_acute_per_burst_spike_number_mean: CCTE's Neural Acute Assay for Average Number of Spikes Per Burst, Shafer Lab (AID 2284015).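 Further: hits are decreases in mean spikes per burst versus baseline.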 Summed up: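 We recorded spontaneous network firing of rat cortical neurons for 40 min before and 40 min during exposure to compound at 0.03-40 uM, at 37 C. Spikes were detected adaptively at 8x rms noise, and the change in average spikes per burst was fitted against DMSO.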

Experiment [7] in a line: CCTE_Shafer_MEA_acute_interburst_interval_mean: CCTE's Neural Acute Assay for Mean Interburst Interval, Shafer Lab (AID 2284016).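 Further: percent change of mean interburst interval versus each well's own pre-dose baseline; curves fitted for decrease in interburst interval relative to DMSO.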 Summed up:
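MEA recording of spontaneous network bursting in primary rat cortical cultures; mean interburst interval was compared before and after a 40-min compound exposure (0.03-40 uM) and expressed as percent change, relative to DMSO.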

The nature of experiment [8]: CCTE_Shafer_MEA_acute_burst_percentage_mean: CCTE's Neural Acute Assay for Percentage of Spikes in a Burst, Shafer Lab (AID 2284017). Summed up: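 Compounds were tested at 0.03-40 uM on primary rat cortical neuron networks grown over microelectrodes, with at least three wells per compound. Spontaneous firing was recorded for 40 min before and 40 min after dosing, and the change in burst percentage was computed per well.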

Experiment [9] is described as follows: CCTE_Shafer_MEA_acute_burst_percentage_std: CCTE's Neural Acute Assay for Standard Deviation of Burst Percentage, Shafer Lab (AID 2284018).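 Further: fitted in the negative direction so actives lower burst percentage SD.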 Summed up: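 Rat primary cortical neurons on 48-well MEAs, DIV 13 or 15, 37 C. 40-min baseline then 40-min recording with compound (0.03-40 uM); well-level SD of per-electrode burst spike percentage, expressed as percent change from baseline.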

Experiment [10] is described as follows: CCTE_Shafer_MEA_acute_per_network_burst_spike_number_mean: CCTE's Neural Acute Assay for Average Number of Spikes in a Network Burst, Shafer Lab (AID 2284019). Summed up: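 Rat cortical cultures, DIV 13/15; spike threshold 8x rms noise, 300-5000 Hz band-pass, 12.5 kHz sampling; wells need >/= 10 active electrodes. Compound 0.03-40 uM, 40 min, 37 C; % change vs own baseline, DMSO negative control.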

Experiment [11] is described as follows: CCTE_Shafer_MEA_acute_per_network_burst_spike_number_std: CCTE's Neural Acute Assay for Standard Deviation of Number of Spikes in a Network Burst, Shafer Lab (AID 2284020).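 Further: fitted for decrease in spike-number SD versus DMSO so actives lower it.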 Summed up: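 Rat cortical cultures, DIV 13/15, 37 C; 20-min stabilisation, 40-min baseline, compound 0.03-40 uM, 40-min re-record. Spikes detected at 8x rms noise (300-5000 Hz band-pass). Readout: % change from baseline in per-burst spike-number SD.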

Experiment [12] can be described thus: CCTE_Shafer_MEA_acute_per_network_burst_electrodes_number_mean: CCTE's Neural Acute Assay for Mean Number of Electrodes in a Network Burst, Shafer Lab (AID 2284021).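 Further: curves fitted for decreases only so hits reduce electrodes per burst.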 Summed up:
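Percent change from baseline in average electrode count per network burst, rat cortical cultures on 48-well MEAs; 40-min recordings each side of exposure, DIV 13 or 15; threshold 8x rms noise; DMSO as negative control.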

The nature of experiment [13]: CCTE_Shafer_MEA_acute_network_burst_percentage: CCTE's Neural Acute Assay for Percentage of Network Bursts, Shafer Lab (AID 2284022).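 Further: curves fitted for loss so actives lower network burst percentage.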 Summed up:
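On DIV 13 or 15, at least three wells of rat cortical neurons per compound are dosed at 0.03-40 uM. Spontaneous firing is detected at 8x rms noise for 40 min before and after dosing at 37 C. The percent change in network-burst spike share is reported.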

Experiment [14] is described as follows: CCTE_Shafer_MEA_acute_cross_correlation_area: CCTE's Neural Acute Assay for Area of Cross Correlation, Shafer Lab (AID 2284024).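 Further: area under pooled inter-electrode spike cross-correlation near zero lag as percent change from own baseline; curves fitted for loss of cross-correlation area so actives lower synchrony.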 Summed up: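 Extracellular recordings from cultured rat cortical neurons measure network synchrony as cross-correlation area; each well's post-compound value (0.03-40 uM, 40 min) is compared with its own 40 min baseline to give percent change.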

The nature of experiment [15]: CCTE_Shafer_MEA_acute_synchrony_index: CCTE's Neural Acute Assay for Synchrony, Shafer Lab (AID 2284027).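 Further: network synchrony index of spontaneous spiking in primary rat cortical neurons on MEAs; fitted for loss of signal so actives lower synchrony relative to DMSO.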 Summed up:
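Rat cortical cultures, DIV 13/15; spikes detected at 8x rms noise, 300-5000 Hz band-pass. Compound 0.03-40 uM, ≥3 wells; 40-min pre- and post-exposure recordings, 37 C. Readout: % change in synchrony index; loss-of-signal fit vs DMSO.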

Experiment [16] has as its target Estrogen receptor (Homo sapiens) (UniProt P03372). Put plainly: CCTE_Deisenroth_AIME_384WELL_LUC_Active: CCTE's 384-well Estrogen Receptor Transactivation Assay with AIME metabolic competence (ERTA luciferase; metabolism positive), Deisenroth Lab (AID 2284030; active means hit-call score of the fitted dose curve at least 0.9, where 1 is the maximum). Summed up: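 Estrogenic luciferase signal in VM7Luc4E2 cells is measured at 24 hour, after chemicals have been preconditioned 2 hours with PB/BNF-induced rat hepatic S9 in alginate. Gain of signal is fitted relative to 17beta-estradiol, across 0.002 - 200 uM.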

Estrogen receptor (Homo sapiens), sequence (P03372 whole entry, looked up): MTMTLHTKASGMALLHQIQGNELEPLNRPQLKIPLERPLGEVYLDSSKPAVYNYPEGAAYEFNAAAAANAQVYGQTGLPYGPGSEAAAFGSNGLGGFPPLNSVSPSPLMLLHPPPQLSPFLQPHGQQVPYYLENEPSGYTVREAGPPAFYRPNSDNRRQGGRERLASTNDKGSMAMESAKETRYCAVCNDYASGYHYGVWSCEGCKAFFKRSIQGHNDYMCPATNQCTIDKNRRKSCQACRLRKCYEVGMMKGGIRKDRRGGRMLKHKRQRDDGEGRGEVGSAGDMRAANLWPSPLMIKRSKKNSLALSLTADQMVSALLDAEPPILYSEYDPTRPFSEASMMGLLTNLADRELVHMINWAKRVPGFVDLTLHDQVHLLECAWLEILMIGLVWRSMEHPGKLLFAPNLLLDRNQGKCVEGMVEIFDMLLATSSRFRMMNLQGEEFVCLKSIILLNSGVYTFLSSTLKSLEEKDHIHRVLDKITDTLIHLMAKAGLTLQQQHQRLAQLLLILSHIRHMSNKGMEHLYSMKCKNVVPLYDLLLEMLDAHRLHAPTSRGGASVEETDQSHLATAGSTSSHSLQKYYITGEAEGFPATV

For `O=C(O)CCCCC(=O)O`, the outcome in [1], in experiment [2], in [3], in [4], in experiment [5] and in experiment [6] was inactive. Moreover, the molecule was classed as inactive in experiment [7], in experiment [8], in [9], in [10], in [11] and in experiment [12]. The call in experiment [13], in experiment [14] and in experiment [15] was inactive.

`C[Si]1(C)O[Si](C)(C)O[Si](C)(C)O[Si](C)(C)O1`: the result in experiment [1], in experiment [2], in experiment [3], in [4], in [5] and in [6] was inactive. Besides, the result in experiment [7], in experiment [8], in [9], in experiment [10], in experiment [11] and in experiment [12] was inactive. The call in experiment [13], in experiment [14], in experiment [15] and in [16] was inactive.

Take `CN1CCCC1=O`: the outcome in [1], in [2], in experiment [3], in [4], in experiment [5] and in experiment [6] was inactive. For the same molecule, the call in experiment [7], in experiment [8], in experiment [9], in experiment [10], in [11] and in [12] was inactive. The call in experiment [13], in experiment [14], in [15] and in experiment [16] was inactive.

As for `Cc1ccc2ncccc2c1`, the result in [1], in [2], in experiment [4], in experiment [5], in experiment [6] and in [7] was inactive. The molecule was classed as inactive in [8], in experiment [9], in experiment [10], in experiment [11], in [12] and in experiment [13]. Moreover, the molecule was called inactive in experiment [14], in [15] and in experiment [16].

Consider `COc1ccc(S(=O)(=O)N2C(=O)[C@@](c3ccccc3OC)(N3C[C@H](O)C[C@H]3C(=O)N(C)C)c3cc(Cl)ccc32)c(OC)c1`, for which the outcome in experiment [1], in experiment [2], in [4], in experiment [5], in experiment [6] and in experiment [7] was inactive. The result in experiment [8], in [9], in experiment [10], in [11], in experiment [12] and in experiment [13] was inactive. In addition, the result in [14] and in experiment [15] was inactive.

For the molecule `COc1cc(C=O)ccc1O`, the result in experiment [1], in [2], in [3] and in [16] was inactive.

In the case of `O=c1c(O)c(-c2ccc(O)c(O)c2)oc2cc(O)cc(O)c12`, the result in experiment [1] and in [2] was inactive. Further, in [16], the concentration at half-maximal activity (AC50) was 21.2 µM (active).

Take `FC(F)(F)C(F)(F)C(F)(F)C(F)(F)C(F)(F)C(F)(F)CCI`: the result in experiment [1], in experiment [2], in [4], in experiment [5], in experiment [6] and in experiment [7] was inactive. Also, the molecule was called inactive in [8], in [9], in [10], in experiment [11], in experiment [12] and in experiment [13]. Further, the call in experiment [14] and in experiment [15] was inactive.

As for `Nc1ccc2c(c1)C(=O)c1ccccc1C2=O`, the result in [1], in [2], in experiment [4], in experiment [5], in experiment [6] and in experiment [7] was inactive. Besides, the result in experiment [8], in experiment [9], in [10], in [11], in experiment [12] and in experiment [13] was inactive. Besides, the call in experiment [14] and in experiment [15] was inactive. The AC50 in experiment [16] was 72.1 µM (active).

Take `CCCCCC(=O)O`: the result in experiment [1], in experiment [2] and in experiment [16] was inactive.

As for `CCCCCCCC=O`, in experiment [16], the AC50 is 27.9 µM (active).

As for `CC1(C)CC(N=C=O)CC(C)(CN=C=O)C1` (centres undefined), the result in experiment [1], in experiment [2] and in [16] was inactive.

`Cc1ccc(N(C)C)cc1`: in experiment [16], the molecule was classed as inactive.

As to `C[C@]12C=CC(=O)C=C1CC[C@@H]1[C@@H]2C(=O)C[C@@]2(C)[C@H]1CC[C@]2(O)C(=O)CO`, the outcome in [1], in experiment [2], in experiment [3] and in [16] was inactive.
